The values that follow come from the antibiotic and cytotoxicity screens of Wong et al. (2023).

The whole screen tested about 39,000 compounds, of which about 3,300 (8.5%) were called active. This is one part of a sample in which actives are shown more often than they occur.

The subject of the assay is HepG2. In words: cytotoxicity call (relative viability < 0.9). The following applies: 10 µM.
On to `CCN(CC)c1ccc(N2CC=C[C@@]34O[C@@H]5/C=C\CCCOC(=O)[C@@H]5[C@H]3C(=O)N(CCCCCCO)[C@@H]4C2=O)cc1`, for which the cytotoxicity call is “inactive”.
`Cc1cc(Nc2ncc(Cl)c(Nc3ccccc3S(=O)(=O)C(C)C)n2)c(OC(C)C)cc1C1CCNCC1`: the cytotoxicity call is “active”.
In the case of `C[C@H](CO)N1C[C@H](C)[C@@H](CN(C)Cc2ccc(Oc3ccccc3)cc2)Oc2c(NC(=O)Nc3cccc4ccccc34)cccc2C1=O`, the cytotoxicity call was “active”.
Consider `O=c1cc[nH]c(=S)[nH]1`, for which the cytotoxicity call is “inactive”.
The entry for `C[C@H](CO)N1C[C@H](C)[C@H](CN(C)C(=O)Nc2ccc(C(F)(F)F)cc2)Oc2ccc(NC(=O)NC3CCCCC3)cc2C1=O` is “active”; for `C[C@H]1CN([C@@H](C)CO)C(=O)c2cccc(NC(=O)c3cnccn3)c2O[C@@H]1CN(C)S(=O)(=O)c1ccccc1` it is “inactive”.
Consider `COc1ccc(NC(=O)N(C)C[C@H]2Oc3ccc(NC(=O)Nc4ccc(C(F)(F)F)cc4)cc3CC(=O)N([C@@H](C)CO)C[C@@H]2C)cc1`, for which the cytotoxicity call was “inactive”.
As for `COc1ccc(COC[C@]23N=C4SCc5ccccc5CN4[C@H](c4ccccc4O2)[C@H]3CO[Si](C)(C)C(C)(C)C)cc1`, the entry is “inactive”; as for `COc1ccc(S(=O)(=O)Nc2ccc3c(c2)CC(=O)N([C@@H](C)CO)C[C@@H](C)[C@H](CN(C)Cc2ccc(C(=O)O)cc2)O3)cc1`, “inactive”; as for `COC1=C(CC=C(C)C)C(=O)c2ccccc2C1=O`, “active”.
For the molecule `C[C@H]1C[C@@H]2[C@@H](C[C@@H]1C)N[C@@H]1C(=O)NC(=O)N[C@H]1N2C[C@H](O)[C@H](O)[C@H](O)CO`, the cytotoxicity call is “inactive”.
The entry for `C#CCOC(=O)[C@@H]1[C@@H](C(=O)O)[C@@H]2C=C[C@@H]1C2` is “inactive”; for `C[C@@H]1CCCCO[C@@H](CN(C)S(=O)(=O)c2ccc(Cl)cc2)[C@H](C)CN([C@H](C)CO)C(=O)c2cc(NC(=O)Nc3ccc(C(F)(F)F)cc3)ccc2O1` it is “inactive”.
As for `CO[C@H]1CN(C)C(=O)c2ccc(NS(=O)(=O)c3cn(C)cn3)cc2OC[C@H](C)N(CC2CC2)C[C@H]1C`, the cytotoxicity call is “inactive”.
Consider `C[C@@H]1CCCCO[C@@H](CN(C)Cc2ccncc2)[C@@H](C)CN([C@@H](C)CO)C(=O)c2cc(NC(=O)Nc3ccc(F)cc3)ccc2O1`, for which the cytotoxicity call is “inactive”.
For the molecule `C[C@H](O)C#Cc1ccc2c(c1)O[C@H](CN(C)C)[C@@H](C)CN([C@@H](C)CO)S2(=O)=O`, the cytotoxicity call is “inactive”.
Regarding `O=C1NC(=O)[C@@]2(CC[C@H](C(=O)O)C2)N1`, the cytotoxicity call is “inactive”.
As for `CCCN1C[C@@H](C)[C@@H](OC)CN(C)C(=O)c2cc(NS(=O)(=O)c3cn(C)cn3)ccc2OC[C@H]1C`, the cytotoxicity call was “inactive”.
Regarding `CCC(=O)C12CC3CC(CC(C3)C1)C2`, the cytotoxicity call is “inactive”.
On to `C[C@H](CO)N1C[C@H](C)[C@H](CN(C)Cc2ccccc2)OCCCC[C@H](C)Oc2ccc(NC(=O)Nc3ccc(F)cc3)cc2C1=O`, for which the cytotoxicity call is “active”.
Consider `C[C@H](CO)N1C[C@H](C)[C@H](CN(C)S(C)(=O)=O)Oc2ncc(Br)cc2C1=O`, for which the cytotoxicity call was “inactive”.
Consider `Nc1cc(=O)nc(N)[nH]1`, for which the cytotoxicity call is “inactive”.
As for `C[C@@H]1CN([C@H](C)CO)C(=O)c2cc(NC(=O)CCCCCC(=O)Nc3ccccc3N)ccc2O[C@@H]1CN(C)Cc1ccccc1`, the entry is “inactive”; as for `C[C@H](CO)N1C[C@H](C)[C@@H](CN(C)Cc2ccc(C(=O)Nc3ccccc3N)cc2)Oc2ccc(NC(=O)Nc3ccccc3)cc2CC1=O`, “inactive”; as for `C[C@H](CO)N1C[C@H](C)[C@@H](CN(C)Cc2ccncc2)OCCCC[C@H](C)Oc2ccc(NC(=O)Nc3ccc(C(F)(F)F)cc3)cc2C1=O`, “inactive”.
Turning to `C[C@H]1CN([C@@H](C)CO)S(=O)(=O)c2ccc(-c3ccncc3)cc2O[C@H]1CN(C)S(=O)(=O)c1ccccc1F`, the cytotoxicity call was “inactive”.
The entry for `CN(C)CCC(c1ccccc1)c1ccccn1.O=C(O)C=CC(=O)O` (stereo not given) is “inactive”; for `C[C@H](CO)N1C[C@H](C)[C@@H](CN(C)Cc2ccc(C(F)(F)F)cc2)Oc2ccc(NC(=O)Nc3ccc(F)cc3)cc2C1=O` it is “active”; for `Nc1cc([N+](=O)[O-])ccc1C(=O)O` it is “inactive”.
Regarding `C[C@H]1CN([C@@H](C)CO)C(=O)Cc2cc(NC(=O)Nc3cccc(C(F)(F)F)c3)ccc2O[C@H]1CN(C)S(=O)(=O)c1ccc(Cl)cc1`, the cytotoxicity call is “active”.
Turning to `COc1ccc(S(=O)(=O)Nc2ccc3c(c2)C(=O)N([C@H](C)CO)C[C@H](C)[C@H](CN(C)C(=O)Nc2ccc4c(c2)OCO4)OCCCC[C@H](C)O3)cc1`, the cytotoxicity call was “inactive”.
Consider `C[C@@H]1CN([C@@H](C)CO)S(=O)(=O)c2ccc(C#Cc3ccncc3)cc2O[C@@H]1CN(C)C(=O)C1CCC1`, for which the cytotoxicity call was “inactive”.
The entry for `C[C@H](CO)N1C[C@H](C)[C@H](CN(C)Cc2ccc(Cl)c(Cl)c2)Oc2ccc(NC(=O)C3CCCCC3)cc2CC1=O` is “inactive”; for `COc1ccc(NC(=O)N(C)C[C@@H]2OCCCC[C@@H](C)Oc3ccc(NC(=O)C4CCCCC4)cc3C(=O)N([C@@H](C)CO)C[C@@H]2C)cc1` it is “inactive”; for `C[C@@H]1CCCCO[C@@H](CN(C)C(=O)Nc2ccccc2)[C@@H](C)CN([C@H](C)CO)C(=O)c2cc(NS(=O)(=O)c3ccc(Cl)cc3)ccc2O1` it is “inactive”.
`N#C/C(=N\O)C(=O)c1ccco1`: the cytotoxicity call is “inactive”.
In the case of `C[C@H]1O[C@@H](O[C@H]2[C@@H](O)C[C@H](O[C@H]3[C@@H](O)C[C@H](O[C@H]4CC[C@@]5(C)[C@H](CC[C@@H]6[C@@H]5CC[C@]5(C)[C@@H](C7=CC(=O)OC7)CC[C@]65O)C4)O[C@@H]3C)O[C@@H]2C)C[C@H](O)[C@@H]1O`, the cytotoxicity call was “active”.
With `Cc1c(C(N)=O)nnn1-c1ccc(F)cc1`, the cytotoxicity call is “inactive”.
For `NC(=O)N1C(=O)[C@H]2[C@H](C1=O)[C@H]1C=C(CCCO)[C@@H]2[C@H](c2cccs2)N1Cc1cc2c(cc1Br)OCO2`, the cytotoxicity call is “inactive”.
With `COc1ccccc1S(=O)(=O)N[C@H]1CC[C@H](CCNC(=O)C2CC2)O[C@@H]1CO`, the cytotoxicity call was “inactive”.
For the molecule `O[C@H]1CCN(c2nccs2)C1`, the cytotoxicity call was “inactive”.
As for `C[C@@H]1CN([C@@H](C)CO)C(=O)Cc2cc(NC(=O)Nc3ccc4c(c3)OCO4)ccc2O[C@H]1CN(C)Cc1ccc(C(=O)Nc2ccccc2N)cc1`, the entry is “inactive”; as for `COc1ccc(S(=O)(=O)N(C)C[C@H]2Oc3c(NC(=O)C4CCOCC4)cccc3C(=O)N([C@@H](C)CO)C[C@@H]2C)cc1`, “inactive”; as for `O=C(C[C@H]1CC[C@@H](NC(=O)c2cnccn2)[C@@H](CO)O1)NCc1ccccc1F`, “inactive”.
With `C[C@@H]1CN([C@@H](C)CO)C(=O)c2cc(NC(=O)Cn3cnnn3)ccc2O[C@H]1CN(C)Cc1ccc(Oc2ccccc2)cc1`, the cytotoxicity call is “inactive”.
The entry for `CC(C)NC(=O)Nc1ccc2c(c1)C(=O)N([C@@H](C)CO)C[C@H](C)[C@@H](CN(C)CC1CCCCC1)OCCCC[C@H](C)O2` is “inactive”; for `C[C@H](CO)N1C[C@H](C)[C@@H](CN(C)S(=O)(=O)c2cccs2)Oc2ccc(NC(=O)Nc3cccc4ccccc34)cc2C1=O` it is “inactive”.
Consider `COc1ccc(CN(C)C[C@@H]2OCCCC[C@H](C)Oc3ccc(NS(=O)(=O)c4ccc(OC)cc4)cc3C(=O)N([C@@H](C)CO)C[C@@H]2C)cc1`, for which the cytotoxicity call is “active”.
The entry for `CC(C)NC(=O)N(C)C[C@H]1Oc2ccc(NC(=O)Cc3ccccc3)cc2CC(=O)N([C@@H](C)CO)C[C@@H]1C` is “inactive”; for `O=C(C[C@H]1CC[C@H]2[C@@H](COC[C@@H](O)CN2S(=O)(=O)c2ccccc2)O1)NCc1ccc2c(c1)OCO2` it is “inactive”; for `C[C@H]1CCCCO[C@H](CN(C)S(=O)(=O)c2ccc(Cl)cc2)[C@@H](C)CN([C@@H](C)CO)C(=O)c2cc(NC(=O)Nc3ccc(C(F)(F)F)cc3)ccc2O1` it is “inactive”.
For the molecule `C[C@H](CO)N1C[C@H](C)[C@H](CN(C)C(=O)CN2CCOCC2)Oc2ncc(/C=C/c3ccccc3)cc2C1=O`, the cytotoxicity call was “inactive”.
On to `C[C@@H]1CN([C@@H](C)CO)S(=O)(=O)c2ccc(C#Cc3cccnc3)cc2O[C@H]1CN(C)C(=O)Nc1ccc2c(c1)OCO2`, for which the cytotoxicity call is “inactive”.
On to `CCNC(=O)C[C@H]1CC[C@H](NC(=O)C2CC2)[C@H](CO)O1`, for which the cytotoxicity call is “inactive”.
As for `C[C@@H]1O[C@@H](O[C@H]2[C@H](O[C@H]3[C@H](O)[C@@H](O[C@@H]4O[C@H](CO)[C@@H](O)[C@H](O)[C@H]4O)[C@H](O[C@H]4CC[C@]5(C)[C@H]6CC[C@]78OC[C@@]9(CCC(C)(C)C[C@@H]97)[C@H](O)C[C@@]8(C)[C@]6(C)CC[C@H]5C4(C)C)O[C@@H]3C(=O)O)O[C@H](CO)[C@H](O)[C@@H]2O)[C@H](O)[C@H](O)[C@H]1O`, the cytotoxicity call is “active”.
For the molecule `O=C1CN(c2ccccc2)C(=O)N1`, the cytotoxicity call is “inactive”.
In the case of `C[C@H]1CN([C@@H](C)CO)C(=O)Cc2cc(NC(=O)CCN3CCOCC3)ccc2O[C@H]1CN(C)Cc1ccc2c(c1)OCO2`, the cytotoxicity call was “inactive”.
With `CC(C)N1C[C@H](C)[C@@H](CN(C)Cc2ccc(Cl)cc2)Oc2c(NC(=O)c3ccncc3)cccc2C1=O`, the cytotoxicity call was “inactive”.
As for `C[C@@H]1CN([C@H](C)CO)C(=O)c2cccc(NS(=O)(=O)c3cn(C)cn3)c2O[C@H]1CN(C)CC1CC1`, the entry is “inactive”.
For `C[C@@H]1CN([C@H](C)CO)C(=O)c2cccc(NC(=O)Nc3cccc4ccccc34)c2O[C@@H]1CN(C)S(=O)(=O)c1cccs1`, the cytotoxicity call was “active”.
Consider `CCOC(=O)c1cc2c(c(-c3cccc(Br)c3)n1)[C@@H](CCO[Si](C)(C)C(C)(C)C)N([S@](=O)C(C)(C)C)C2`, for which the cytotoxicity call was “inactive”.
Turning to `C=C(C)COc1ccc([N+](=O)[O-])cc1`, the cytotoxicity call was “inactive”.
As for `C[C@H](CO)N1C[C@H](C)[C@H](CN(C)Cc2ccc(Oc3ccccc3)cc2)Oc2ccc(NC(=O)Cn3cnnn3)cc2CC1=O`, the cytotoxicity call was “inactive”.
Consider `C[C@H](CO)N1C[C@H](C)[C@@H](CN(C)CC2CCCCC2)OCCCC[C@H](C)Oc2ccc(NC(=O)Nc3ccc(F)cc3)cc2C1=O`, for which the cytotoxicity call was “active”.
As for `CCOC(=O)[C@@H](N)Cc1ccccc1`, the entry is “inactive”; as for `Cc1noc(C)c1NC(=O)Nc1ccc2c(c1)C(=O)N([C@H](C)CO)C[C@H](C)[C@@H](CN(C)Cc1ccc(Cl)c(Cl)c1)OCCCC[C@H](C)O2`, “inactive”; as for `COc1cc(C(=O)N2CCN(CCN3C(=O)c4cccc5cccc(c45)C3=O)CC2)cc(OC)c1OC`, “inactive”.
Take `O=C(/C=C/c1ccc(O)c(O)c1)O[C@H]([C@H](OC(=O)/C=C/c1ccc(O)c(O)c1)[C@H](OC(=O)/C=C/c1ccc(O)c(O)c1)C(=O)O)[C@@H](OC(=O)/C=C/c1ccc(O)c(O)c1)C(=O)O`: the cytotoxicity call was “inactive”.
For `COC1C=CC23c4cc5c(cc4CN(CC2O)C3C1)OCO5` (stereo not given), the cytotoxicity call was “inactive”.
Regarding `O=C(C[C@H]1CC[C@H]2[C@@H](COC[C@@H](O)CN2S(=O)(=O)c2ccc(Cl)cc2)O1)N[C@@H]1CCN(Cc2ccccc2)C1`, the cytotoxicity call is “active”.
With `COc1ccc(NC(=O)N(C)C[C@H]2Oc3c(NS(C)(=O)=O)cccc3C(=O)N([C@H](C)CO)C[C@H]2C)cc1`, the cytotoxicity call is “inactive”.
With `CC(C)(O)[C@H]1CC[C@@](C)([C@H]2[C@@H](O)C[C@@]3(C)[C@@H]4C[C@H](O[C@@H]5O[C@H](CO)[C@@H](O)[C@H](O)[C@H]5O)[C@H]5C(C)(C)[C@@H](O[C@@H]6OC[C@@H](O)[C@H](O)[C@H]6O)CC[C@@]56C[C@@]46CC[C@]23C)O1`, the cytotoxicity call is “inactive”.
The entry for `CC(C)NC(=O)N[C@@H]1CC[C@@H](CCN)O[C@@H]1CO` is “inactive”; for `CC(=O)O[C@H](C[C@H](O)[C@@](C)(CCC=C(C)C)O[C@H]1O[C@@H](CO)[C@@H](O)[C@@H](O)[C@@H]1O)/C(C)=C/COC[C@@H](O)[C@@H](O)[C@@H](O)[C@@H](O)CO` it is “inactive”; for `CCCNC(=O)N1C[C@@H](O)COC[C@H]2O[C@H](CC(=O)N3CCN(C)CC3)CC[C@@H]21` it is “inactive”.
